Source: PubChem BioAssay
Compounds with a hit are over-represented: about 21% of the library has one in this group of screens.
Shiga inhibitor: Shiga toxin inhibition; Vero cells, Shiga toxin protein synthesis inhibition reporter; inhibition, % at 38.7 µM; 9.2% of 290,000 active; AID 2315; in the data active = inhibition mostly above about 28%, no sharp cut-off; inactive = mostly below about 43%
Cycloheximide cs: counter-screen for Shiga toxin inhibitors: cycloheximide protein synthesis inhibition; cell reporter, cycloheximide protein synthesis inhibition counterscreen; max response, %; 12% of 300,000 active; AID 2314; in the data active = max response mostly above about 13%, no sharp cut-off; inactive = mostly below about 14%; also: read at 38.3 µM for the half of the compounds with a filed dose
Pf growth 48h: P. falciparum growth inhibition at 48 hours (one generation) | P. falciparum luciferase growth in erythrocytes, 48 h | Potency, µM (titrated, usually from 28.7 µM), hits mostly inhibitors | 5.9% of 310,000 active | AID 504832
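Luciferase-expressing parasites in RBCs, 2% Hct / 0.1% parasitemia final; RPMI 1640 + 0.5% Albumax; 37 C, 5% CO2, one generation; luminescence read-out, lower signal = inhibition.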
SARS PLP yeast: blocks SARS-CoV papain-like protease in a yeast assay; S. cerevisiae expressing SARS-CoV PLpro, growth rescue; Potency, µM (series often up to 32.9 µM), most hits filed as activators; 0.19% of 330,000 active; calls by dose curve; also: nearly all actives have a fitted effect of over 55% in size
Pf growth 96h: inhibits malaria parasite growth, 96 h | 6.9% of 320,000 active | P. falciparum luciferase reporter growth, 96 h | Potency, µM (top dose mostly 28.7 µM), most hits filed as inhibitors
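Readout is luminescence from an integrated firefly luciferase in P. falciparum. Red cells, 2% hematocrit and 0.05% parasitemia final, were cultured with compound through two parasite generations (96 hours) at 37 C, 5% CO2.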
NS1 inh: influenza NS1 inhibition | Potency, µM (top dose mostly 46.1 µM) | 0.4% of 270,000 active | AID 2326; calls by dose curve; also: actives are rising curves; nearly all actives have a fitted effect of over 50% in size
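S. cerevisiae expressing influenza A NS1, grown in glucose, washed, then diluted 1:100 into pH 6.0 -URA galactose medium with 23 nl compound. Growth recovery read as OD600; NS1-free strain serves as control.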
Each line names hits and unclear results; the compound was inactive in the other large screens. Unless noted, calls follow the shape of the dose curve; as a rule, active = well fitted inhibition curve with a large enough effect; inconclusive = small, poorly fitted or top-dose-only effect, or another doubt; inactive = no such curve, though single readings can be large or run the other way.

COCC(C)n1c(C)cc(C(=O)Cn2nc(C(=O)O)c3ccccc3c2=O)c1C (stereo not drawn)	Shiga inhibitor 55 (no result: NS1 inh)
CCC(=O)NCc1ccc(-c2nc3ncccc3o2)cc1	Cycloheximide cs 16, Pf growth 96h inconclusive
O=C(NNS(=O)(=O)c1ccccc1)c1sccc1-n1cccc1	none
CCOc1ccccc1N(CC(=O)Nc1ccc2c(c1)OCO2)S(C)(=O)=O	none
CC1=CC(C)(C)N(S(=O)(=O)c2ccc(C)cc2)c2ccc(C)cc21	Pf growth 96h 10.4µM (no result: Pf growth 48h)
COc1ccc(-n2ncc3c2CC(C)(C)CC3NC(=O)CCn2cncn2)cc1 (stereo not drawn)	Pf growth 96h inconclusive
Cc1ccccc1CN1CCN(S(=O)(=O)c2cccs2)CC1	none
O=C(/C=C/c1ccccc1)Nc1ccc2c(c1)C(=O)NC2=O	Cycloheximide cs 19
CCCn1c(N)c(C(=O)CSc2nnc(Cc3cccs3)n2C2CC2)c(=O)n(C)c1=O	Pf growth 48h 4.7µM, Pf growth 96h 4.1µM (no result: Shiga inhibitor, Cycloheximide cs, NS1 inh)
Cc1c(C)c2ccc(OC(C)C(=O)NCCc3c[nH]c4ccccc34)cc2oc1=O (stereo not drawn)	Pf growth 48h inconclusive, Pf growth 96h inconclusive
CN(C)S(=O)(=O)c1ccc(C(=O)N2CCCC2c2nc3ccccc3s2)cc1 (stereo not drawn)	Pf growth 48h inconclusive, Pf growth 96h inconclusive
O=C1CC(N2CCCc3ccccc32)C(=O)N1c1ccccc1 (stereo not drawn)	Pf growth 96h 12µM
Cc1ccccc1N1CCN(c2ccc(NC(=O)C3CCCCC3C(=O)O)cc2)CC1 (stereo not drawn)	NS1 inh inconclusive
Cc1ccc(CN2CCc3c(OCC(=O)Nc4cc(C)ccc4C)cccc3C2=O)cc1	Pf growth 48h inconclusive, Pf growth 96h 5.86µM
Cc1cc(C(=O)Cn2nc(C(=O)O)c3ccccc3c2=O)c(C)n1-c1ccc(OC(F)F)cc1	Pf growth 48h inconclusive, Pf growth 96h inconclusive
COc1ccc(NC(=O)c2cccc(OC(F)F)c2)cc1Cl	Shiga inhibitor 131, Cycloheximide cs 39 (no result: Pf growth 96h)
Cc1ccc(CN2CCNC(=O)C2CC(=O)N(C)Cc2cnccn2)cc1 (stereo not drawn)	Pf growth 96h 13µM
CCN1CCN(C(=O)c2cc(-c3ccco3)nc3ccccc23)CC1	none (no result: Shiga inhibitor, Cycloheximide cs, NS1 inh)
Nc1ccc2[nH]ncc2c1	Pf growth 96h inconclusive, NS1 inh inconclusive
Nc1ccc(Oc2cc(N)cc(Oc3ccccc3)c2)cc1	Shiga inhibitor 67.7, Cycloheximide cs 43.6, Pf growth 96h inconclusive
COC(=O)[C@]1(CC(C)C)N[C@H](c2ccc(-c3ccc4c(c3)OCO4)cc2)[C@@H]2C(=O)N(C)C(=O)[C@@H]21	Pf growth 48h inconclusive, Pf growth 96h 13µM (no result: Shiga inhibitor, Cycloheximide cs, NS1 inh)
C/C(NC(=O)c1ccccc1F)=C1\C(=O)C[C@@H]2[C@H]1C2(C)C	Cycloheximide cs 13.9 (no result: Pf growth 96h)
Cc1ccc(NC(=O)c2ccc(C(C)(C)C)cc2)cc1[N+](=O)[O-]	Shiga inhibitor 11.8, Cycloheximide cs 43.4
CC1=C[N+](=O)c2ccccc2[N+]1=O	none (no result: Shiga inhibitor, Cycloheximide cs, Pf growth 48h, SARS PLP yeast, Pf growth 96h)
Cc1ccccc1-n1cnc2cc(NCc3cccs3)ccc21	Pf growth 48h inconclusive, SARS PLP yeast inconclusive, Pf growth 96h inconclusive
COCCCC1CCN(C(=O)C2CCC(=O)N(Cc3ccccc3F)C2)CC1 (stereo not drawn)	Pf growth 96h inconclusive
O=C1c2oc3ccc(Cl)cc3c(=O)c2C(c2ccco2)N1CCN1CCOCC1 (stereo not drawn)	Pf growth 48h 8.3µM, Pf growth 96h inconclusive
CCCN1Cc2cccc(C(=O)NC(CC(=O)OCC)c3ccc(C)cc3)c2C1=O (stereo not drawn)	Pf growth 48h inconclusive (no result: NS1 inh)
CCN(CC)CCCNc1oc(-c2cccc(Cl)c2)nc1C#N	Pf growth 48h inconclusive
CCc1c(C)sc(NC(=O)Cc2ccccc2OC)c1C(=O)N1CCOCC1	NS1 inh inconclusive
CCSc1ccc([C@@H]2[C@H]3C(=O)N(C)C(=O)[C@H]3[C@]3(C(=O)OC)CCCCN23)cc1	Pf growth 48h 12µM, Pf growth 96h inconclusive (no result: Shiga inhibitor, Cycloheximide cs, NS1 inh)
COc1ccc(OC)c(NC(=O)CC2SC(=Nc3ccc(F)cc3)N(CCC3=CCCCC3)C2=O)c1 (stereo not drawn)	Cycloheximide cs 12.5, Pf growth 48h inconclusive, Pf growth 96h 4.15µM
COc1ccc(C(=O)N/C(=C\c2cn(C)c3ccccc23)C(=O)N2CCOCC2)cc1	Pf growth 48h inconclusive, Pf growth 96h inconclusive
COCCC(=O)N1CCC(C(=O)Nc2ccc(Oc3ccccc3)nc2)CC1	Shiga inhibitor 66, Cycloheximide cs 63
CC(C)CC(=O)Nc1ccc(S(=O)(=O)NCc2ccco2)cc1	none (no result: Pf growth 96h)
Cc1cc(NC(=O)CSCC(=O)Nc2ccccc2N2CCCCC2)no1	Pf growth 48h 13µM, Pf growth 96h inconclusive (no result: Shiga inhibitor, Cycloheximide cs, NS1 inh)
Cc1cc(OCC(=O)Nc2ccc(S(=O)(=O)NC3=NCCCCC3)cc2)c(C(C)C)cc1Cl	Pf growth 96h inconclusive
O=C(OCC(=O)c1ccc[nH]1)c1ccccc1	Shiga inhibitor 117.9, Cycloheximide cs 47.3 (no result: NS1 inh)
CCN(CC(=O)Nc1c(F)cccc1F)C(=O)CCC(=O)c1ccc(C)cc1	none (no result: Shiga inhibitor, Cycloheximide cs, NS1 inh)
O=C(Nc1ccc(Cl)c(Cl)c1)Oc1ccc(NC(=O)c2ccco2)cc1	Cycloheximide cs 22.0, Pf growth 96h inconclusive (no result: Pf growth 48h)
COc1cccc(-c2onc3ccc(C4(C)OCCO4)cc23)c1	Cycloheximide cs 25.8, Pf growth 96h inconclusive (no result: NS1 inh)
CN(C)C(CNC(=O)c1cc2ccccc2o1)c1ccco1 (stereo not drawn)	none (no result: Shiga inhibitor, Cycloheximide cs, Pf growth 48h, Pf growth 96h, NS1 inh)
CCc1ccc(C(=O)OCC(=O)c2c(N)n(CC(C)C)c(=O)n(C)c2=O)cc1	Pf growth 48h inconclusive, Pf growth 96h 13µM (no result: NS1 inh)
COCC(C)n1c(SCc2cc(C(=O)OC)c(C)o2)nc2ccccc2c1=O (stereo not drawn)	Pf growth 96h inconclusive
COc1ccc(OCc2cccc(C(=O)Nn3cc([N+](=O)[O-])cn3)c2)cc1	none
CC(=O)c1cccc(NC(=O)COC(=O)c2ccc3c(c2)OCO3)c1	none (no result: Shiga inhibitor, Cycloheximide cs, NS1 inh)
CC(=O)c1c(C)oc2ccc(N(C(C)=O)S(=O)(=O)c3cccc4cccnc34)cc12	Pf growth 48h inconclusive, Pf growth 96h inconclusive
O=C(c1ccc2c3c(cccc13)CC2)C1CCCN(CC2CC2)C1 (stereo not drawn)	Pf growth 48h inconclusive, Pf growth 96h inconclusive
COc1ccc(C[C@@H]2CN3C(=NC[C@@H]3Cc3ccc(O)cc3)N2C[C@H](C)NC(=O)CCC2CCCCC2)cc1	Pf growth 48h 1.17µM, Pf growth 96h 0.738µM
O=C(N/N=C\c1cc(Cl)ccc1O)c1ccc(S(=O)(=O)N2CCCCC2)cc1	Pf growth 48h 2.6µM, SARS PLP yeast inconclusive, Pf growth 96h 2.9µM
O=C(NNc1cc(N2CCOCC2)nc(N2CCOCC2)n1)C12CC3CC(CC(C3)C1)C2	Pf growth 48h inconclusive
N=C1S/C(=C\c2cccc3ccccc23)C(=O)N1c1ccc(F)cc1	Pf growth 48h 12µM
Cc1cc(C)c(C(=O)/C=C/C=C/c2ccccc2)c(=O)[nH]1	Shiga inhibitor 52, Cycloheximide cs 25
CCCC(=O)Nc1c2c(nn1-c1ccc(C)cc1C)CSC2	none
CCOC(=O)c1sc(NC(=O)c2cccs2)cc1C	Shiga inhibitor 141, Cycloheximide cs 32 (no result: Pf growth 96h)
Cc1cc(C(=O)COC(=O)Cc2n[nH]c(=O)c3ccccc23)c(C)n1-c1ccc2c(c1)OCO2	Pf growth 48h 6.57µM, Pf growth 96h inconclusive
COc1ccccc1C(=O)N/N=C(\C)CC(=O)Nc1ccccc1NC(C)=O	Cycloheximide cs 19 (no result: Shiga inhibitor)
